Screen size: about 330,000 compounds; about 1,100 (0.33%) were called active. The full list was thinned out, with actives kept by preference. Values without a mark were called inactive. Cut-off read from the data, not from the text of the source: active = inhibition above about 35%; inactive = the rest.
Assay: inhibitors of PMA/ionomycin-induced NF-kB reporter, 697 cells, primary screen, B-cell NF-kB inhibitor project, cell-based, luminescence, uHTS (AID 435022)
Settings: 697 B-cell NF-kB luciferase reporter, 16 h, at 4 µM, active compounds read high

SMILES | inhibition
CCOC(=O)C1C(=O)NCC1c1ccccc1 (stereo not given) | 12.8%
CNC(=O)c1ccc(NC(=O)c2cccc(C(F)(F)F)c2)cc1 | 40.3% (active)
COc1ccc(/C=C2\SC(=S)N(CCC(=O)Nc3ccccn3)C2=O)cc1OC | 47.5% (active)
CCOC(=O)N1CCN(S(=O)(=O)c2ccc(-n3cnnn3)cc2)CC1 | -11.9%
CN(Cc1nc(-c2cnccn2)no1)Cc1n[nH]c2c1CCCCC2 | 2.89%
OCCCNc1nccc(-c2cc(Nc3cccc(Cl)c3)ncn2)n1 | 67.2% (active)
Cc1ccnc2nc(C(=O)OCC(=O)N(CC(C)C)CC(C)C)nn12 | 6.38%
C/C(=N\Nc1nc(Nc2ccccc2)nc(N2CCOCC2)n1)c1cccs1 | 39.3% (active)
CN1CCN(C(=O)CCc2nc(-c3ccc(Cl)cc3)no2)CC1 | -2.08%
c1ccc(Cc2cc[n+](Cc3ccccc3)cc2)cc1 | -7.68%
COC(=O)Cn1c2ccc(C)cc2c2nc(C)sc21 | 20.4%
Cn1nccc1C(=O)NC1CCCc2c1cnn2-c1ccc(F)cc1F (stereo not given) | 36.2% (active)
Cc1ccc(-c2c[n+](CC(=O)Nc3ccccc3)c3n2CCC3)cc1 | -7%
COC(=O)/C(C#N)=C/c1occc1C | 5.66%
CCCc1nc2c(C)cc(-c3nc4ccccc4n3C)cc2n1Cc1ccc(-c2ccccc2C(=O)O)cc1 | 44.7% (active)
CC1(C)Oc2ccc3ccc(=O)oc3c2/C(=N/O)C1=O | -15.2%
CC[n+]1cc(C)ccc1/C=C/c1ccc(N(C)C)cc1 | 42.6% (active)
O=C(O)c1ccc(COc2c(F)c(F)cc(F)c2F)o1 | 4.23%
Cc1oc2c(C)c3oc(=O)c(CC(=O)N[C@@H](CC(C)C)C(=O)N[C@@H](Cc4ccccc4)C(=O)O)c(C)c3cc2c1C | 22.3%
CC(NCc1cccs1)C(=O)Nc1cc(Cl)cc(Cl)c1 (stereo not given) | 7.31%

SMILES | inhibition
Cc1cc2ccccc2n1CCC(=O)O | 13.8%
CC(=O)Nc1nc(C)c(Cc2ccccc2)c(=O)[nH]1 | 16.1%
Cc1cccc(Nc2nc(NCCO)nc(N3CCCC3)n2)c1 | 4.82%
Cc1ccc(NC(=O)c2cc([N+](=O)[O-])ccc2Cl)c(O)c1 | 38.8% (active)
Cc1nc(Cl)c(C#N)c2c1CCCC2 | 22.3%
O=C(CS(=O)(=O)Cc1ccccc1)Nc1cccnc1 | -24.8%
Cc1[nH]nc(SCC(=O)NCC(C)C)c1[N+](=O)[O-] | 9.07%
O=S1(=O)N=C(N(CCO)/N=C/c2ccccc2F)c2ccccc21 | 11.3%
COc1cc(NC(=O)C2CC(c3ccccc3O)=NO2)c(OC)cc1Cl (stereo not given) | 10.9%
Cc1c(Cl)cnc(NC(=O)COC(=O)C2CCCC2)c1Cl | 2.7%
O=C(CSc1nc(Nc2ccccc2)nc(N2CCOCC2)n1)Nc1cc(Cl)ccc1O | -4.18%
Cn1c(=O)cc(SCC(=O)N2CCN(C(=O)c3ccco3)CC2)c2ccccc21 | -1.63%
CC(C)n1cnc2c(Nc3cccc(Cl)c3)nc(N(CCO)CCCO)nc21 | -41.1%
COc1ccc(NC(=O)CSc2nc(SC)ns2)c(OC)c1 | -40%
Cc1n[nH]c(C)c1S(=O)(=O)N1CCCC(C(=O)Nc2ccc(Br)cc2)C1 (stereo not given) | -12.3%
CNc1ccc([N+](=O)[O-])cc1C(=O)O | -7.67%
CN(C)c1ccc(-n2cccc2/C=N/n2cnnc2)cc1 | -4.94%
COC(=O)c1cc(OC)c(OC)cc1NC(=O)C1CCCO1 (stereo not given) | 6.92%
O=C(CSc1nc(-c2ccccc2)cs1)Nc1cccc([N+](=O)[O-])c1 | 1.61%
COc1ccc(CNC(=O)Cc2ccc(-c3ccccc3)cc2)cc1OC | 8.2%

SMILES | inhibition
NCCCC[C@@H]1NC(=O)[C@H](CCC(=O)O)NC(=O)c2cc([N+](=O)[O-])cc(I)c2NCC[C@@H](C(N)=O)NC1=O | 18.3%
CC(=O)c1c(C)[nH]c(C(=O)COC(=O)c2cccc(S(=O)(=O)N(C)c3ccccc3)c2)c1C | -50%
CC1=C(C(=O)OC2CCCCC2)C(c2cccnc2)n2ncnc2N1 (stereo not given) | -21.7%
Cn1c(=O)n(C)c2cc(C(=O)Nc3ccc4c(c3)OCO4)ccc21 | 37.8% (active)
Cn1c(=O)c2c(nc(N3CCCCCC3)n2CC(O)COc2ccc(Cl)cc2)n(C)c1=O (stereo not given) | -3.4%
CC(=O)Nc1ccc(C(=O)CSc2nnc(Cc3ccccc3)o2)cc1 | 8.22%
COc1cc(C(=O)NCc2nnc(SCC(=O)c3ccc(Cl)cc3)o2)cc(OC)c1OC | 7.7%
COc1ccc(CNC(=O)C[C@H]2C[C@H](C(=O)N3CCOCC3)[C@@]3(C)c4[nH]c5cc(CCC(=O)N(C)C)ccc5c4CCN3C2=O)cc1OC | 11.5%
O=C(CN1CCN(c2ccc(O)cc2)CC1)NC1CCCc2ccccc21 (stereo not given) | 6.1%
COc1cc2c(cc1OC)CN(C(=O)c1cc(=O)c3ccccc3o1)CC2 | -14.7%
COc1ccc(OCC(=O)NN2Cc3ccccc3C2=N)cc1 | 0.554%
Cn1c(CCc2ccccc2)nnc1SCC(N)=O | -1.05%
Clc1ccc(C[n+]2cc(-c3ccccc3)n3c2CCC3)cc1 | -17.7%
CCOC(=O)CSC1=N/C(=C/c2ccc(-n3cncn3)cc2)C(=O)N1C(C)=O | 6.08%
COc1ccccc1OCc1nnc(SCC(N)=O)n1-c1ccccc1 | -18.9%
COc1cc2c(cc1OC)CN(C(=O)c1ccc(S(=O)(=O)N3CCCCCC3)cc1)CC2 | 22.3%
O=C(NC(Nc1nc2ccc([N+](=O)[O-])cc2s1)(C(F)(F)F)C(F)(F)F)c1ccccc1 | 99.5% (active)
COc1ccc(C(=O)NC2CC(C)(C)Cc3c2cnn3-c2ccccc2C)o1 (stereo not given) | 4.57%
O=C(Nc1ccc2c(c1)OCO2)c1ccc(N2C(=O)c3ccccc3C2=O)cc1 | -7.07%
CN=c1scc(-c2cc(OC)ccc2OC)n1/N=C/c1c(C)[nH]c2ccccc12 | -18%

— PubChem BioAssay AID435022 (Sanford-Burnham Center for Chemical Genomics, 2010)
